High-throughput results: PubChem BioAssay, The Scripps Research Institute Molecular Screening Center
TLR9-MyD88 block: blocks human TLR9 binding to MyD88; Q9NR96+Q99836; CHO BLA complementation TLR9-MyD88, CCF4 FRET ratio; inhibition, % at 4.98 µM; actives 0.21% (n = 340,000); AID 504734;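 active means inhibition above the mean over all tested compounds plus 3 SD, cut at about 21% in these data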;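 further: 0% = DMSO only wells and 100% = clavulanate BLA inhibitor control wells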
ABHD5-PLIN5 inh: ABHD5-PLIN5 protein interaction inhibition; Q00G26+Q8WTS1; Split G. princeps luciferase complementation, luminescence, 4 h; inhibition, % at 4 µM; actives 0.78% (n = 360,000); AID 602281;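 active means inhibition above the mean inhibition across every tested compound plus 3 SD, cut at about 22% in these data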;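 further: 0% = DMSO only wells and the 100% control is not disclosed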
NOD2 RIPK2 PPI: inhibitors of human NOD2-RIPK2 interaction; O43353; CHO BLA complementation NOD2-RIPK2, CCF4 ratio; inhibition, % at 4.98 µM; actives 0.38% (n = 360,000); AID 624267; in the data active means inhibition above about 21%;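 further: 0% = vehicle only and 100% = reference blocker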
rCAG RNA binder: binds r(CAG) RNA repeats | actives 1.3% (n = 370,000) | r(CAG) RNA repeat, TO-PRO-1 dye displacement fluorescence | AID 651821 | inhibition, % at 3 µM;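 active means inhibition above the plate cutoff, the mean of all test compounds on that plate plus 3 SD, cut at about 35% in these data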;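 further: 0% = DMSO alone and 100% = 100 µM mitoxantrone as full dye displacement; higher means more dye released from RNA so lower well fluorescence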
TLR4 MyD88 comp: TLR4-MyD88 interaction inhibition in cells; O00206+Q99836; HeLa CL3-4 TLR4/MyD88 BLA complementation, FRET ratio; inhibition, % at 8.4 µM; actives 0.18% (n = 200,000); AID 861; in the data active means inhibition above about 25%;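 further: 0% = vehicle and 100% = reference inhibitor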
PRMT1 inh: blocks human protein arginine methyltransferase 1; Q99873; recombinant PRMT1, activity-based probe fluorescence polarization; inhibition, % at 2.79 µM; actives 1.3% (n = 370,000); AID 652257;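 active means inhibition above about 21% made by adding two undisclosed values, limit read from the data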
ABHD5-PLIN5 conf: ABHD5-PLIN5 interaction inhibition, confirmed; inhibition, % at 4 µM; biochemical ABHD5-PLIN5 interaction, luminescence; actives 67% (n = 2,200); shares compounds with ABHD5-PLIN5 inh; in the data active means inhibition above about 23%;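 further: 0% = DMSO vehicle wells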
HNF4 split-luc: HNF4 split-luciferase signal hit, counter-screen; shares compounds with ABHD5-PLIN5 inh; HNF4 dimerization, luminescence, biochemical; inhibition, % at 4 µM; actives 77% (n = 2,200);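 active means mean inhibition across replicate wells exceeding the computed hit threshold, cut at about 13% in these data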;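 further: light from luciferase halves that rejoin when HNF4 fusion proteins dimerize; 0% = DMSO only wells and the 100% control is not given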
Target sequence (P41235 whole entry, looked up, the tested form may be a part): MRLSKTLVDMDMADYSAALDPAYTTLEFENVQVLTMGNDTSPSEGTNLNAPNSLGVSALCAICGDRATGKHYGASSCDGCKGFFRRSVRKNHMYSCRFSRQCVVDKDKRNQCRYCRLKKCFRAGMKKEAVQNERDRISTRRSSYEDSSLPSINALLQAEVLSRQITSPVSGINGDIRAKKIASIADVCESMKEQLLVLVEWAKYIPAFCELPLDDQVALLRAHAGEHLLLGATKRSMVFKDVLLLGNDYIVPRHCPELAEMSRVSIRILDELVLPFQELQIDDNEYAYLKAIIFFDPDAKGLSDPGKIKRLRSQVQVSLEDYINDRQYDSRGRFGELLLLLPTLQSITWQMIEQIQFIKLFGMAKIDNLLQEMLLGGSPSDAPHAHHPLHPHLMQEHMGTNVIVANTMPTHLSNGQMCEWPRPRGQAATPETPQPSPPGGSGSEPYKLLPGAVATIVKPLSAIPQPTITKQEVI
NOD2-RIPK2 conf: confirmation of human NOD2-RIPK2 interaction inhibitors. shares compounds with NOD2 RIPK2 PPI. CHO cells, NOD2-RIPK2 BLA complementation, CCF4 FRET. inhibition, % at 4.98 µM. actives 70% (n = 1,200). AID 624370;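 active means mean inhibition across replicates above a set limit taken from the earlier primary screen, cut at about 21% in these data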;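 further: 0% = DMSO-only wells and the high end = clavulanate BLA-blocked wells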
BLA counter: hits BLA reporter in NOD2-RIPK2 inhibitor counterscreen. CHO BLA reporter, CCF4 FRET ratio. shares compounds with NOD2 RIPK2 PPI. actives 57% (n = 1,200). inhibition, % at 4.98 µM;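 active means mean inhibition above the low-control mean inhibition plus three low-control SD, cut at about 11% in these data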;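 further: 0% = DMSO only wells and 100% = clavulanate high control wells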
rCAG binder conf: r(CAG) RNA repeat binding, confirmation. shares compounds with rCAG RNA binder. TO-PRO-1 dye displacement fluorescence. inhibition, % at 3 µM. actives 70% (n = 4,300). AID 652065;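 active means inhibition above a per-plate cutoff, the mean inhibition of sample wells plus 3 SD, cut at about 35% in these data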;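 further: loss of TO-PRO-1 fluorescence as compound displaces dye from 1x1 AA loop RNA; 0% = DMSO only wells and 100% = 100 µM mitoxantrone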
DNA CAG counter: DNA CAG dye complex inhibition counter-screen; shares compounds with rCAG RNA binder; inhibition, % at 3 µM; d(CAG) DNA oligo TO-PRO-1 dye displacement, fluorescence; actives 94% (n = 4,300);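 active means inhibition above its plate's cutoff, the mean test-well inhibition plus 3 SD, cut at about 4.8% in these data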;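 further: 0% = DNA dye mix with DMSO and 100% = 100 µM mitoxantrone; hits displace the dye from DNA and so lower well fluorescence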
PRMT1 inh conf: PRMT1 (human) inhibition, FP confirmation | actives 42% (n = 3,300) | inhibition, % at 2.79 µM | recombinant His-PRMT1, activity-based probe fluorescence polarization | AID 687036 | shares compounds with PRMT1 inh;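 active means mean inhibition across replicates above the hit cutoff derived for the earlier primary screen, cut at about 22% in these data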
* hit, by the source's call; . = not tested or not shown. Sampled rows, rich in hits. Any-hit rate of the full collection: about 3.3%.

SMILES | TLR9-MyD88 block | ABHD5-PLIN5 inh | NOD2 RIPK2 PPI | rCAG RNA binder | TLR4 MyD88 comp | PRMT1 inh | ABHD5-PLIN5 conf | HNF4 split-luc | PRMT1 inh conf | others
CN(C)S(=O)(=O)c1ccc2c(c1)nc(CCC(=O)NCC(=O)Nc1ccc(F)c(F)c1F)n2C | -9.1 | 0.2 | -5.7 | 1.3 | . | -1.1 | . | . | .
CC1=CC(=O)C(Sc2ccc(C)cc2)=CC1=O | 16.7 | 62.0* | 5.1 | 8.1 | . | 87.7* | 59.9* | 96.8* | 95.0*
Cn1c(=O)oc2cc(S(=O)(=O)N3CCN(C(=O)C4CCCO4)CC3)ccc21 (centres undefined) | . | . | . | 1.1 | . | -7.3 | . | . | .
Cc1cccc(-c2cccc3c4c([nH]c23)[C@@H]2C[C@H]3[C@@H](CN2CC4)[C@H](C)ON3C)c1 | . | . | . | 4.8 | . | -2.6 | . | . | .
Cc1cc(C)nc(S/C=C/C(=O)c2ccccc2F)n1 | 5.7 | 47.8* | 9.6 | 4.7 | . | 25.2* | 95.8* | 100.5* | 18.6
CCOC(=O)NC1(NC(C)C)Oc2ccccc2O1 | -13.8 | -1.0 | 8.3 | 1.0 | 4.4 | 10.9 | . | . | .
O=C1S/C(=C\C=C\c2ccco2)C(=O)N1c1ccc(O)cc1 | 1.4 | 49.2* | -4.9 | 37.6* | -3.7 | 31.4* | 33.1* | 49.2* | 3.8 | rCAG binder conf=17.8;DNA CAG counter=9.9*
COc1ccc(N=Cc2ccccc2O)cc1 | -8.3 | -0.4 | -7.4 | 1.6 | . | -3.0 | . | . | .
COC(=O)/C=C/S(=O)(=O)c1ccc(NC(C)=O)cc1 | 6.1 | 76.2* | 7.6 | 3.3 | -13.1 | 72.9* | 86.5* | 107.0* | 28.6*
Cc1cc(C)c2c(=O)n(CC(=O)NC3CCCC3)sc2n1 | 3.1 | 27.1* | -7.7 | -2.4 | . | 83.4* | 32.9* | 106.8* | 88.8*
O=C1C(O)=CC(=C(c2ccccc2)c2ccccc2)c2ccccc21 | 8.9 | 97.2* | 34.3* | 6.5 | . | 41.8* | 17.9 | 87.6* | 6.8 | NOD2-RIPK2 conf=1.1;BLA counter=-2.7
COc1cc(C(=O)N/N=C/c2ccc3c(c2)c2ccccc2n3C)ccc1O | 4.0 | 4.8 | 3.5 | 25.1 | . | 2.4 | . | . | .
Cc1cc2c(=O)n(Cc3ccco3)c(SCC(=O)N3CCCc4ccccc43)nc2s1 | -6.1 | 13.6 | -1.5 | 4.2 | 10.3 | 8.3 | . | . | .
COC(=O)c1cc(S(=O)(=O)N(Cc2ccccc2)C(C)(C)C)c[nH]1 | 5.8 | -0.7 | 4.6 | 2.5 | . | -5.2 | . | . | .
CC(C)(C)c1cc(C(=O)CCN2CCOCC2)cc(C(C)(C)C)c1O | 5.9 | 32.2* | 48.5* | -9.7 | . | 35.9* | 12.3 | 32.0* | 13.5 | NOD2-RIPK2 conf=3.6;BLA counter=-2.3
O=c1cc(-c2ccc(O)cc2)oc2c(O)c(O)c(O)c(O)c12 | -5.8 | 33.6* | 0.1 | 6.5 | . | 52.1* | -5.7 | 13.8* | 15.6
CN1C(=O)[C@H]2[C@@H](/C=C/c3ccccc3)N3C(=O)CN(Cc4ccccn4)C(=O)[C@@]3(C)[C@H]2C1=O | 5.9 | 7.4 | -2.9 | 2.6 | . | 2.8 | . | . | .
O=C(NC1CCCC1)c1cc2nc(-c3ccccc3)cc(-c3ccccc3)n2n1 | -3.1 | -4.6 | -10.1 | -0.8 | . | -3.1 | . | . | .
O=C(O)Cc1sc(N/N=C\c2ccncc2)nc1-c1ccccc1 | -13.0 | 23.8* | -7.8 | 19.5 | . | 40.7* | 14.6 | 45.3* | 10.5
